# CRFBP-R2 block – antagonists of CRF-BP/CRF-R2 complex, primary screen, cell-based, HEK293, calcium dye fluorescence, uHTS; CRF-induced calcium fluorescence; inhibition, % at 11.8 µM; 350,000 compounds, 0.59% hits; AID 588475, 2011;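 active = inhibition of the ligand-induced calcium signal above about 50% at the single tested concentration, limit read from the data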
# RTF Ca sens act – cardiac RTF calcium sensitivity activators, primary screen, biochemical, IANBD-TnC fluorescence, EC20 calcium. activation, % at 7.2 µM. 340,000 compounds, 0.24% hits. IANBD-labeled TnC RTF fluorescence at EC20 calcium; 0% EC20 calcium, 100% full calcium. Troponin I, cardiac muscle (Homo sapiens) + Troponin T, cardiac muscle (Homo sapiens) + …;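 active = activation above the mean over all tested compounds plus 3 SD, cut at about 30% in these data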;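 note: rise in fluorescence read as greater calcium sensitivity of cardiac thin filaments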
# CRFBP-R2 agonist – agonists of CRF-BP/CRF-R2 complex, primary screen, cell-based, HEK293, calcium dye fluorescence, uHTS; CRF-binding protein / CRF receptor 2 complex (human); calcium dye fluorescence (FLIPR); percent of saturating CRF peptide response; activation, % at 13.2 µM; 350,000 compounds, 0.46% hits;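 active = activation of at least 50%, plus an integration ratio under a set limit after plate pattern correction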
# Myeloid diff 2 – induction of myeloid progenitor differentiation, primary screen, cell-based, flow cytometry, MLPCN library | ER-HoxA9 myeloid progenitors, lysozyme-GFP differentiation | calls only at 10 µM | 360,000 compounds, 1% hits;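 active = normalized GFP-positive differentiation at or above the plate's own cutoff, the solvent-only control mean plus 3 SD; inconclusive = no clear call, values can overlap the other calls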;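 note: cells exposed to compound for four days before flow analysis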
# RTF Ca sens inh – cardiac RTF calcium sensitivity inhibitors, primary screen, biochemical, IANBD-TnC fluorescence, EC70 calcium; Troponin I, cardiac muscle (Homo sapiens) + Troponin T, cardiac muscle (Homo sapiens) + …; IANBD-labeled cardiac RTF, Ca2+ fluorescence; inhibition, % at 7.15 µM; 340,000 compounds, 0.12% hits; AID 493244, 2011;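 active = inhibition above the mean inhibition of all tested compounds plus 3 SD, cut at about 17% in these data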;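 note: assay run at fixed EC70 calcium of 1.6 mM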
# Numbers stand for hits; . = inactive; ? = inconclusive; / = not tested or not shown; + = active, no number. Most compounds without a hit are left out; they make up all but 2.2% or so of the library.
SMILES,CRFBP-R2 block,RTF Ca sens act,CRFBP-R2 agonist,Myeloid diff 2,RTF Ca sens inh
Cc1cc(NC(=O)CSc2nnc(-c3cccnc3)n2Cc2ccccc2)no1,.,.,.,.,.
O=C(COC(=O)c1cccnc1Cl)NCc1ccc2c(c1)OCO2,.,.,.,.,.
O=C(c1cc2nc(-c3ccccc3)cc(-c3ccccc3)n2n1)N1CCCC1,.,.,.,.,.
Cc1ccc(S(=O)(=O)N2CCCCC2)cc1NC(=O)CSc1ncccn1,.,.,.,.,.
Cc1ccccc1Cn1ccc(NC(=O)c2cc3ncc(Br)cn3n2)n1,66,.,.,.,.
Cc1c(CCOC(=O)CC23CC4CC(CC(C)(C4)C2)C3)sc[n+]1CC(=O)c1ccccc1,.,.,.,.,.
O=[N+]([O-])c1ccc(NCCOc2ccccc2Cl)nc1,.,.,.,+,.
Cc1cccc(CSc2ccc3nnc(-c4cccs4)n3n2)c1,63.3,.,.,.,.
O=C(c1cc2nc(-c3ccccc3)cc(-c3ccccc3)n2n1)N1CCN(C(=O)c2ccco2)CC1,55,.,.,.,.
Cc1ccc(C)c(C(C)NC(=O)c2ccccc2Br)c1 (stereo not drawn),63.6,.,.,.,.
COc1ccc(/C=N/NC(=O)c2ccccc2O)cc1CN1CCOCC1,.,.,.,.,.
CCCCOC(=O)c1[nH]c2c(c1C)C(=O)CC(c1cc(OC)c(OC)c(OC)c1)C2 (stereo not drawn),.,.,.,+,.
Cc1nc2c(OCc3cccc(Cl)c3)cccn2c1N(C)Cc1cccs1,/,/,/,.,/
Cn1c(SCC(=O)Nc2ccc3c(c2)CCC3)nnc1C1CC1,.,.,.,.,.
O=C(NN(c1ccccc1)c1ccccc1)c1ccc([N+](=O)[O-])o1,.,.,.,.,.
O=C(NCCc1ccccc1)c1cccc(NC(=O)C2CC2)c1,.,.,.,+,.
Nc1ccc(C(=O)N/N=C/c2cn(Cc3ccc(F)cc3)c3ccccc23)cc1,.,.,.,.,.
O=[N+]([O-])c1cccc(S(=O)(=O)Nc2nc3ccccc3nc2Nc2cccc(S(=O)(=O)N3CCCCC3)c2)c1,89.8,.,.,.,.
CNc1ncnc2c1ncn2[C@@H]1O[C@H](CO)[C@@H](O)[C@H]1O,.,.,.,.,.
CCc1ccc(N=Nc2ccc(O)c3[nH]cnc23)cc1,.,.,.,+,.
CN(C)S(=O)(=O)c1ccc2c(c1)/C(=C/c1cc3c([nH]1)CCCC3)C(=O)N2,.,61.2,122.1,+,.
Cc1[nH]c2ccccc2c1/C=N/Nc1nc(Nc2ccccc2)nc(N2CCOCC2)n1,.,.,.,+,.
O=C(CSc1nc(-c2ccc(F)cc2)nc2c1Cc1ccccc1O2)Nc1ccc(C(=O)O)cc1,.,.,.,.,.
O=C(C[C@H]1C[C@H](C(=O)N2CCCCC2)[C@@]2(CCc3ccccc3)c3[nH]c4cc(-c5ccco5)ccc4c3CCN2C1=O)NCCC1=CCCCC1,.,.,.,.,.
COc1ccc2c(c1)c(=O)c(C(=O)O)c(-c1ccc3c(c1)OCO3)n2C,.,.,.,.,.
SMILES,CRFBP-R2 block,RTF Ca sens act,CRFBP-R2 agonist,Myeloid diff 2,RTF Ca sens inh
CCOC(=O)c1cc(C#N)c(Oc2ccccc2OC)nc1-c1ccccc1,57,.,.,.,.
CC(=O)Nc1ccc(C(=O)OCCc2ccccc2)cc1,.,.,.,.,.
COc1ccc(S(=O)(=O)N(C)C[C@H]2Oc3ccc(NS(=O)(=O)c4ccccc4)cc3C(=O)N([C@H](C)CO)C[C@@H]2C)cc1,.,.,.,.,.
COc1ccccc1N1C(=O)c2ccc(C(=O)Nc3ccc(C(=O)O)cc3)cc2C1=O,.,.,.,.,.
Clc1cccc(-c2nnc(SC/C=C/c3ccccc3)n2Cc2ccco2)c1,60,.,.,.,.
O=S(=O)(NC1CCCCC1N1CCN(c2ccc(F)cc2)CC1)c1ccc(Cl)cc1 (stereo not drawn),.,.,105.3,.,.
NC(=O)c1cc2ccccc2oc1=NCc1ccccc1,.,.,.,.,.
CSC1=NSC2=NC(=O)/C(=C\c3cccs3)C(=N)N12,.,.,.,.,.
COc1cccc(NC(=O)c2ccnc(N3CCC(C(=O)NCc4cc(OC)ccc4OC)CC3)c2)c1,.,.,.,.,.
Cc1ccc(S(=O)(=O)NCCc2nc3ccccc3[nH]2)cc1,.,.,.,.,.
Cc1sc2nc(CSc3nc4ccccc4c(=O)n3CCCN3CCOCC3)[nH]c(=O)c2c1C,.,.,.,+,.
CC1=CC(c2ccc(Cl)cc2)n2nc(N3C(=O)CCC3=O)nc2N1 (stereo not drawn),.,.,.,.,.
C=CCOc1ccc(C=NNc2ccc(S(=O)(=O)Nc3ccccc3C(=O)O)cc2[N+](=O)[O-])cc1OC,67,.,.,.,.
CC(C)(C)N1CC(OC(N)=O)C1,.,.,.,+,.
CCOC(=O)c1c(NC(=O)CSC2=NN3CCCC(=O)N=C3S2)sc2c1CCCCC2,.,.,.,.,.
O=C(c1cccc(Br)c1)N1CCN(S(=O)(=O)N2CCCCCC2)CC1,.,.,.,.,.
O=C(CCNS(=O)(=O)c1cccc(C(F)(F)F)c1)NC1CC1,.,.,.,.,.
CSCCC(NC(=O)c1ccco1)C(=O)OC(C)C(=O)NC(=O)NC1CCCCC1 (stereo not drawn),.,.,183.4,.,.
Cc1nn(-c2ccccc2)c(N)c1Sc1ccc([N+](=O)[O-])cc1,58,.,.,.,.
COc1ccc(/C=C\C(=O)O[C@@H]2C(O)C(O[C@@H]3OC(C)[C@H](O[C@@H]4OCC(O[C@H]5O[C@H](CO)[C@@H](O)C(O)C5O)C(O)C4O)C(O)C3O)[C@H](OC(=O)[C@]34CCC(C)(C)C[C@@H]3C3=CCC5[C@@]6(C)CC(O)C(O[C@@H]7OC(CO)C(O)[C@H](O)[C@H]7O)[C@@](C)(C(=O)O)C6CC[C@@]5(C)[C@]3(CO)CC4)O[C@H]2C)cc1 (stereo partly drawn),.,.,132.4,.,.
COc1ccc(-n2c(O)c(/C=N/NS(=O)(=O)c3cccc([N+](=O)[O-])c3)c3ccccc3c2=O)cc1OC,.,33.4,.,.,.
COc1ccc(NC(=O)c2ccc(COc3ccccc3OC)o2)cc1OC,.,.,.,.,.
Cc1onc(-c2ccccc2)c1C(=O)NNC(=S)NC(=O)c1ccc2c(c1)OCO2,.,.,86,.,.
Cc1nn(-c2ccccc2)c(Cl)c1/C=N/Nc1ccc(S(=O)(=O)Nc2ccccc2C(=O)O)cc1[N+](=O)[O-],74,.,.,.,.
COc1ccc(C(C)NC(=O)c2ccccc2Br)cc1OC (stereo not drawn),.,.,.,.,.
Cc1ccc(C2(C)NC(=O)N(CC(=O)N3CCc4ccccc43)C2=O)cc1 (stereo not drawn),.,.,.,.,.
CSCCC(NS(=O)(=O)c1ccccc1F)C(=O)N1CCCCCCC1 (stereo not drawn),.,.,.,.,.
COc1ccc(-c2c(C)nn3c(N4CCOCC4)cc(C)nc23)cc1OC,.,.,.,+,.
COc1ccc(C)cc1S(=O)(=O)N(CC(=O)NCc1ccc(Cl)cc1)Cc1ccccc1,.,.,.,+,.
C(=C\c1ccccc1)/CSc1nnc(-c2ccccc2)n1Cc1ccco1,62,.,.,?,.
